Drawing on paper PMC5913336, “True equilibrium measurement of transcription factor-DNA binding affinities using automated polarization microscopy”, this text covers binding signal and Kd for 40 sequences.

In one assay the target is T1, Hb (Drosophila melanogaster, UniProt P05084 225-364).
T1 sequence: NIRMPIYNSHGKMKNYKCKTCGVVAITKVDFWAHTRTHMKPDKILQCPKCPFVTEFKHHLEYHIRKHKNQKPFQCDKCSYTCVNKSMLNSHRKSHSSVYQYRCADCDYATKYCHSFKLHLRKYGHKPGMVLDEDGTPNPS
Description: FP; 33 mM phosphate pH 7.0, 90 mM NaCl, 0.01% Tween 20, 0.1 mM DTT, 0.5% agarose; room temperature. As to conditions: tags: N-GST (pGEX-6P-1, kept); dsDNA, one strand shown.
For the sequence TGTTTTTTAGGC, the binding signal is 1.1 Kd / Kd of best base at the position.

Consider AGTTTTTTAGGG, for which the binding signal was 1.25 Kd / Kd of best base at the position.

For the sequence AGTTCTTTAGGC, the binding signal is 13.1 Kd / Kd of best base at the position.

Turning to AGTTTTTTAGTC, the binding signal is 1.14 Kd / Kd of best base at the position.

In the case of AGTTTTTTAGAC, the binding signal was 1.59 Kd / Kd of best base at the position.

Another assay addresses T2, Hkb (Drosophila melanogaster, UniProt Q9VN10 181-296).
T2 sequence: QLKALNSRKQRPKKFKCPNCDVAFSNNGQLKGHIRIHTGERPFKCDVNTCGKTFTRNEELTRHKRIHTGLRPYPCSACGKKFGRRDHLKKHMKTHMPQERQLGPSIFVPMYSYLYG
Described as above. As to conditions: tags: N-GST (pGEX-6P-1, kept); dsDNA, one strand shown.
Turning to AAGGGGCGTGAG, the binding signal was 1.09 Kd / Kd of best base at the position.

Turning to AAGGTGCGTGAT, the binding signal was 62.2 Kd / Kd of best base at the position.

For the sequence ATGGGGCGTGAT, the binding signal is 2.01 Kd / Kd of best base at the position.

For AAGGGGCGTGGT, the binding signal is 127 Kd / Kd of best base at the position.

On to AAAGGGCGTGAT, for which the binding signal is 3.42 Kd / Kd of best base at the position.

On to AAGGCGCGTGAT, for which the binding signal is 108 Kd / Kd of best base at the position.

As to AAGGGACGTGAT, the binding signal was 86.7 Kd / Kd of best base at the position.

Take AAGGGGCGGGAT: the binding signal is 85.9 Kd / Kd of best base at the position.

For the sequence AAGGGGCGTGTT, the binding signal is 150 Kd / Kd of best base at the position.

Regarding AAGGGTCGTGAT, the binding signal was 116 Kd / Kd of best base at the position.

For AAGGGGCATGAT, the binding signal was 318 Kd / Kd of best base at the position.

Take AAGGAGCGTGAT: the binding signal is 52 Kd / Kd of best base at the position.

Turning to TAGGGGCGTGAT, the binding signal is 2.68 Kd / Kd of best base at the position.

As for AAGCGGCGTGAT, the binding signal is 121 Kd / Kd of best base at the position.

Consider AAGGGGCGTGCT, for which the binding signal was 119 Kd / Kd of best base at the position.

For AAGGGGCGTGAA, the binding signal is 2.74 Kd / Kd of best base at the position.

Consider AGGGGGCGTGAT, for which the binding signal was 5.34 Kd / Kd of best base at the position.

On to AAGAGGCGTGAT, for which the binding signal was 8.29 Kd / Kd of best base at the position.

As to AAGGGGCGAGAT, the binding signal was 75.8 Kd / Kd of best base at the position.

Take AAGGGGCGTAAT: the binding signal is 130 Kd / Kd of best base at the position.

AAGGGGCGCGAT: the binding signal was 170 Kd / Kd of best base at the position.

For the sequence AAGGGGAGTGAT, the binding signal is 103 Kd / Kd of best base at the position.

Consider AAGGGGCGTTAT, for which the binding signal is 124 Kd / Kd of best base at the position.

With AAGTGGCGTGAT, the binding signal is 155 Kd / Kd of best base at the position.

For AAGGGGCGTGAC, the binding signal was 1.18 Kd / Kd of best base at the position.

Take AAGGGGTGTGAT: the binding signal was 277 Kd / Kd of best base at the position.

Consider CAGGGGCGTGAT, for which the binding signal is 6.48 Kd / Kd of best base at the position.

Turning to AAGGGGGGTGAT, the binding signal is 55.1 Kd / Kd of best base at the position.

Consider AAGGGGCGTCAT, for which the binding signal is 134 Kd / Kd of best base at the position.

In the case of AATGGGCGTGAT, the binding signal is 1.81 Kd / Kd of best base at the position.

One may read the Kd as the constant that tells how readily two partners part at equilibrium. The sequence AAGGGGCGTGAT came in with a Kd of approximately 2.3 nM.

Regarding ACGGGGCGTGAT, the binding signal was 2.33 Kd / Kd of best base at the position.

Take AAGGGGCCTGAT: the binding signal is 164 Kd / Kd of best base at the position.

With GAGGGGCGTGAT, the binding signal was 3 Kd / Kd of best base at the position.

In the case of AACGGGCGTGAT, the binding signal is 16.2 Kd / Kd of best base at the position.
